In PubChem BioAssay AID1224921 (Broad Institute, 2016) one finds max activity data, which are given here for 20 molecules.

Screen size: about 1,400 compounds; about 350 (25%) were called active. Inconclusive results (about 2%) are left out. The rule behind the calls is not given here. A selection follows. Results with a measured potency or affinity are listed apart.

A short description of the test: inhibitors of Clostridioides difficile proliferation – 4-point retest, confirmation (AID 1224921).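 Note: plate controls were DMSO wells for no effect and levofloxacin 16 µg/mL wells for full effect.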 The conditions noted are these: Clostridioides difficile clinical isolate growth, OD600, 24 h, active compounds read low; at 30 µM unless noted.
Regarding `C[C@@H]1CN([C@H](C)CO)C(=O)Cc2cc(NC(=O)c3ccncc3)ccc2O[C@H]1CN(C)Cc1ccc(Cl)c(Cl)c1`, the max activity was 5.9% [at 35 µM] (inactive).

As for `O=C(N[C@@H]1C=C[C@H](CC(=O)N2CCOCC2)O[C@@H]1CO)c1cccc(F)c1`, the max activity is 9.1% [at 8 µM] (inactive).

As for `CCCC(=O)Nc1ccc2c(c1)C(=O)N(C)C[C@H](OC)[C@@H](C)CN(CC1CCOCC1)[C@H](C)CO2`, the max activity is -10.3% (inactive).

Regarding `O=C(C[C@H]1C[C@H]2c3cc(NS(=O)(=O)c4ccc(F)cc4)ccc3O[C@H]2[C@H](CO)O1)NCc1ccc(-c2ccccc2)cc1`, the max activity was -6.35% [at 1.95 µM] (inactive).

With `COCC(=O)N1[C@@H]2c3ccc(-c4ccncc4)c(=O)n3C[C@@H]2[C@@H](CO)[C@@H]1C(=O)Nc1ccccc1`, the max activity is -4.68% [at 0.5 µM] (inactive).

Regarding `C[C@H](NC(=O)C[C@@H]1C[C@@H]2c3cc(NC(=O)NC4CCCCC4)ccc3O[C@@H]2[C@H](CO)O1)c1ccccc1`, the max activity is -12.5% [at 1.95 µM] (inactive).

As to `C[C@@H]1CN([C@H](C)CO)C(=O)Cc2cc(N(C)C)ccc2O[C@@H]1CN(C)Cc1ccc(Oc2ccccc2)cc1`, the max activity is 27.6% [at 35 µM] (inactive).

`C[C@@H]1CN([C@@H](C)CO)C(=O)Cc2cc(N(C)C)ccc2O[C@@H]1CN(C)Cc1ccc(Oc2ccccc2)cc1`: the max activity is 32.7% (inactive).

With `C[C@H](CO)N1C[C@H](C)[C@@H](CN(C)Cc2ccccc2)Oc2ccc(N(C)C)cc2CC1=O`, the max activity is 18.1% (inactive).

For `C[C@H](CO)N1C[C@H](C)[C@@H](CN(C)Cc2ccc(C(F)(F)F)cc2)Oc2ccc(N(C)C)cc2CC1=O`, the max activity was 14% [at 8 µM] (inactive).

As for `C[C@@H]1CN([C@@H](C)CO)C(=O)Cc2cc(NC(=O)C3CC3)ccc2O[C@@H]1CN(C)Cc1ccc(Oc2ccccc2)cc1`, the max activity is 32.9% (inactive).

As for `C[C@@H]1CN([C@H](C)CO)C(=O)Cc2cc(N(C)C)ccc2O[C@@H]1CN(C)Cc1ccc(-c2ccccc2)cc1`, the max activity is 13.4% [at 8 µM] (inactive).

On to `C[C@@H]1CN([C@H](C)CO)S(=O)(=O)c2ccc(C#Cc3ccccc3)cc2O[C@H]1CN(C)C(=O)Nc1ccccc1`, for which the max activity is 8.1% [at 8 µM] (inactive).

With `C[C@H](CO)N1C[C@H](C)[C@@H](CN(C)CC2CC2)Oc2cc(-c3ccc(F)cc3)ccc2S1(=O)=O`, the max activity is 38% (inactive).

Take `N#C[C@H]1[C@@H](c2ccc(C#CC3CCCC3)cc2)[C@@H](CO)N1S(=O)(=O)Cc1ccccc1`: the max activity is 29.9% [at 8 µM] (inactive).

Turning to `Cc1ccccc1S(=O)(=O)N1[C@H](C#N)[C@@H](c2ccc(C#CC3CC3)cc2)[C@@H]1CO`, the max activity was 26.6% [at 7.5 µM] (inactive).

As to `CN(C)CC(=O)N1[C@H](C#N)[C@H](c2ccc(C#CC3CCCCC3)cc2)[C@@H]1CO`, the max activity was 14.2% [at 8 µM] (inactive).

For `N#C[C@H]1[C@@H](c2ccc(C#CC3CCCCC3)cc2)[C@@H](CO)N1S(=O)(=O)c1ccccc1`, the max activity was 31.9% [at 8 µM] (inactive).

As to `CCCC#Cc1ccc([C@H]2[C@@H](CO)N(C(=O)C3CCCCC3)[C@H]2C#N)cc1`, the max activity is 25.3% [at 8 µM] (inactive).

As to `CN(C)CC(=O)N1[C@@H](C#N)[C@H](c2ccc(C#CC3CCCCC3)cc2)[C@@H]1CO`, the max activity was 22.7% [at 8 µM] (inactive).
